Shown are actives, neighbours in structure and some others; about 1.8% of the full set was active somewhere.
GLP-1R agonist: GLP-1 receptor (human) agonism | Potency, µM (highest dose often 45.6 µM), inactives show at the top dose activation, most hits filed as activators | P43220 | HEK293 GLP-1R CRE-luciferase, luminescence, 4-6 h; cells express a hypersensitive GLP-1R form | actives 0.007% (n = 380,000); further: % of control where 0% means no effect
GLP1R cytotox: cytotoxicity in counter-screen for GLP-1R inverse agonists | HEK293 cAMP-luciferase reporter cells, luminescence, 24 h | Potency, µM (top dose mostly 38.3 µM), for the others: top-dose activity change, negative = inhibition, most hits filed as inhibitors | actives 0.13% (n = 410,000) | AID 624418;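 further: loss of luciferase light is scored as toxicity; on the % scale 0 is the no-effect control and ±100 the full control effect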
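MLSMR compounds, 24 hr on cells at 37 deg C/5% CO2; luminescence after luciferase reagent (12 min RT). Inhibition counted as the undesired cytotoxic outcome.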
Pin1 inh: inhibitors of human Pin1; Pin1 FP peptide displacement, HiFluor488, 10 min; Potency, µM (doses to about 115 µM), without a hit: top-dose activity, negative = inhibition, hits mostly inhibitors; actives 0.009% (n = 390,000); AID 504891; active means well fitted inhibition curve with a large enough effect in the polarisation, with a control signal flat, not every such curve was filed as active; inconclusive means small, poorly fitted or top-dose-only effect, or effect the other way, or a change in a side signal; inactive means no such curve, though single readings can be large or run the other way; the % refers to the polarisation; further: on the % scale 0 is the no-effect control and ±100 the full control effect
Target sequence (Q13526 whole entry, looked up): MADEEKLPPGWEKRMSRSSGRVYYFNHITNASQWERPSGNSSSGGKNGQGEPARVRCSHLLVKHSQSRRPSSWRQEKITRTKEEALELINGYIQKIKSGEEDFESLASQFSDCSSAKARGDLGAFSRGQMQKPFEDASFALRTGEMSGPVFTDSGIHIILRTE
GLP-1R inv ag: acts as inverse agonist at human GLP-1 receptor. P43220. HEK293 GLP-1R CRE-luciferase, luminescence, 24 h; GLP-1R form is constitutively active. actives 1.6% (n = 410,000). Potency, µM (top dose mostly 38.3 µM), without a hit: at the highest dose activity change, negative = inhibition, actives largely listed as inhibitors; further: on the % scale 0 is the no-effect control and ±100 the full control effect; nearly all actives have a fitted effect of over 55% in size
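HEK293 cells stably co-expressing a cAMP-responsive luciferase reporter and constitutively active GLP-1R were seeded, incubated 12 h, then exposed to compounds for 24 h at 37 C. Luminescence was read 12 min after detection reagent; inverse agonists lower signal.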
Tb PFK inh: inhibitors of T. brucei phosphofructokinase | actives 0.17% (n = 330,000) | Potency, µM (titrated, usually from 57.5 µM), without a hit: at the top dose activity, negative = inhibition, usual class: inhibitors | O15648 | T. brucei PFK, ADP-Glo luminescence;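 further: 0% = uninhibited 1x PFK enzyme wells and -100% = no-enzyme wells; nearly all actives have a fitted effect of over 60% in size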
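Compounds were pin-transferred as a titration series up to 57 uM into substrate buffer (0.5 mM F6P, 0.1 mM ATP, pH 8.0), then 1.25 nM PFK was added and reactions ran 45 min before ADP-Glo detection.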
PGK inhibitor: T. brucei PGK inhibition; PGK/GAPDH coupled, Kinase-Glo luminescence, 60 min; actives 0.043% (n = 380,000); Potency, µM (highest dose often 57.5 µM), inactives show at the top dose activity change, negative = inhibition, usual class: inhibitors; further: on the % scale 0 is the no-effect control and ±100 the full control effect; nearly all actives have a fitted effect of over 60% in size
Target sequence (P07378 whole entry, looked up): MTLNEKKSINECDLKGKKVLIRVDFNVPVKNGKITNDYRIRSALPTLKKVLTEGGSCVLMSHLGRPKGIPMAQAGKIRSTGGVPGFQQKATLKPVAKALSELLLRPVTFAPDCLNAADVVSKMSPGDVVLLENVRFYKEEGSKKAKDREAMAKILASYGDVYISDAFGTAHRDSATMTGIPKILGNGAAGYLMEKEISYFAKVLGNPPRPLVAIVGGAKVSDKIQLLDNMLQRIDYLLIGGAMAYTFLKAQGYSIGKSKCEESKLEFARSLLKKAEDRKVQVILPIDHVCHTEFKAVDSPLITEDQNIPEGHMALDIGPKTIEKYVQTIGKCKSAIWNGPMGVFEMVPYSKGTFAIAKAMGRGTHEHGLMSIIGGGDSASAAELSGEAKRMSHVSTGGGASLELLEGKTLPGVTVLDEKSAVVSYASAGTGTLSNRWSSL
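Luminescent ATP detection (Kinase-Glo Plus) follows a 60-minute room-temperature incubation, with wells lacking PGK as controls. Buffer: 100 mM TEA (pH 7.6), 5 mM MgCl2, 0.01% Tween-20. Coupling enzyme GAPDH (100 nM final) supplies unstable 1,3-BPG in-well.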
* = called active by the depositor; i = inactive; u = inconclusive; x = not tested or not shown. Unless noted, the call rests on the fitted dose curve; in most records, active means well fitted curve in the direction sought with a large enough effect; inconclusive means small, poorly fitted or top-dose-only effect, or another doubt; inactive means no such curve, though single readings can be large; an effect the other way counts as inactive or inconclusive. Potency means the concentration at half of the fitted maximal effect.

SMILES	GLP-1R agonist	GLP1R cytotox	Pin1 inh	GLP-1R inv ag	Tb PFK inh	PGK inhibitor
Cc1[nH]c2ccccc2c1/C=N/NC(=O)c1cccc(S(=O)(=O)Nc2cccc(C(F)(F)F)c2)c1	0%	u	22%	13µM*	-7%	-5%
O=C(CSc1nnc(-c2ccc(Br)cc2)n1-c1ccccc1)c1ccccc1	x	6%	-3%	6%	x	-6%
CC(NCC(O)COc1ccc(Br)cc1)c1ccccc1 (stereo not given)	1%	-14%	-2%	u	2%	i
CCOc1ccc(NC(=O)CNc2cccc(S(=O)(=O)N3CCCCCC3)c2)cc1OCC	3%	-21%	4%	10µM*	9%	-10%
Cc1sc2ncn(CCn3cnc4sc(C)c(C)c4c3=O)c(=O)c2c1C	-1%	-11%	19%	5µM*	-4%	i
CCNC(=S)N1N=C2c3ccccc3CCC2C1c1ccc(F)cc1 (stereo not given)	-18%	u	3%	3.5µM*	1%	5%
COC(=O)c1ccc(NC(=O)N2CCC(CN3CCc4ccccc4C3)CC2)cc1	x	3%	3%	5%	x	i
CN(Cc1ccccc1)c1nc2c(S(=O)(=O)c3ccccc3)nnn2c2ccsc12	x	1%	-1%	4%	x	i
CC(C)c1onc(C(=O)N2CCN(c3ccccc3)CC2)c1[N+](=O)[O-]	13%	-7%	-4%	-8%	-10%	-9%
Cc1ccc(C)c(C(=O)c2ccccc2NC(=O)c2ccccn2)c1	u	-13%	u	u	0%	3%
Cc1cc(Nc2cccc(Cl)c2)nc2ccc(NC(=O)Cc3ccc(Cl)cc3)cc12	-6%	-24%	20%	5.6µM*	x	-8%
CN(C(=O)CSc1nc2ccc(NC(=O)CCc3ccccc3)cc2s1)c1ccccc1	x	u	20%	8.9µM*	x	-3%
CC12CCC=CC1=C(C=O)C1C2CCC2(C)C(O)CCC12 (stereo not given)	8%	u	-1%	11µM*	x	-2%
CCCCCCc1ccc(C(=O)CCN(C)C)cc1	x	x	3%	x	x	x
COc1ccc(C2Nc3ccccc3C(=O)N2Cc2ccco2)cc1COc1ccc(F)cc1 (stereo not given)	-14%	-8%	10%	10µM*	-4%	2%
COc1cccc(/C=N/NC(=O)C(=O)N/N=C/c2cccc(OC)c2O)c1O	0%	1%	37%	-7%	-3%	-1%
COc1ccc(N(CC(=O)N2CCc3ccccc32)S(=O)(=O)c2c(C)nn(C)c2C)cc1	2%	6%	3%	-6%	3%	-6%
Cc1cc(Br)ccc1NC(=O)c1sc2nc3n(c(=O)c2c1C)CCCC3	x	1%	u	18%	x	-8%
COCCNC(=S)N/N=C(\C)c1cccc(OC)c1	6%	u	-2%	4µM*	-8%	-2%
CC1(Cc2cc(Cl)ccc2C(F)(F)F)C(=O)Nc2ccc(-c3ccc(F)c(Cl)c3)cc21 (stereo not given)	-26%	11µM*	x	u	x	x
CCCN(CCC)S(=O)(=O)c1ccc(N2CCCC2=O)c([N+](=O)[O-])c1	13%	5%	-2%	-7%	-5%	-3%
C[C@@H](O[C@H]1OCCN(Cc2n[nH]c(=O)[nH]2)[C@@H]1c1ccc(F)cc1)c1cc(C(F)(F)F)cc(C(F)(F)F)c1	5%	x	x	x	x	x
O=C(NCCc1ccccc1)C1CCN(c2nc(-c3ccc(Br)cc3)cs2)CC1	x	x	16%	x	x	x
COc1ccc(C)cc1NC(=O)c1ccccc1NS(=O)(=O)c1ccc(Cl)s1	-3%	-23%	-5%	4µM*	-3%	i
CCCN(CCC)c1cc(C)nc2nc(-c3ccc(Cl)cc3)nn12	x	0%	u	-9%	x	i
SMILES	GLP-1R agonist	GLP1R cytotox	Pin1 inh	GLP-1R inv ag	Tb PFK inh	PGK inhibitor
O=C(O)c1cc(O)c2c(c1)[C@@H]([C@H]1c3cc(C(=O)O)cc(O)c3C(=O)c3c(O[C@@H]4O[C@H](CO)[C@@H](O)[C@H](O)[C@H]4O)cccc31)c1cccc(O[C@@H]3O[C@H](CO)[C@@H](O)[C@H](O)[C@H]3O)c1C2=O	-5%	-8%	2.5µM*	16%	u	3.2µM*
S=C(c1ccc2c(c1)OCO2)N1CCN(c2cccc(Cl)c2)CC1	12%	u	2%	u	x	-2%
CCCCc1ccc(NC(=O)CC(C)(C)C)cc1	12%	8%	1%	11µM*	-11%	0%
N#CC1=C(SCc2ccccc2)NC(=O)CC1c1ccc(O)cc1 (stereo not given)	3%	9%	0%	0%	-4%	-8%
Cc1ccc(C2CN=NC23CCc2ccccc2C3=O)cc1 (stereo not given)	-7%	-14%	-7%	-2%	-6%	-1%
O=C1CC(/C=C/c2ccncc2)=Nc2ccccc2N1	4%	-24%	-6%	2.5µM*	-4%	-3%
Cc1cc(C)cc(OCC(=O)N(Cc2cccs2)c2ccc(Cl)cc2)c1	x	-7%	-1%	10µM*	x	-2%
N#Cc1ccc(NS(=O)(=O)c2ccc3c(c2)CCC(=O)N3)cc1	x	x	2%	x	x	x
CC(C)(C)S(=O)(=O)N1C[C@H]2CC/C=C\C/C=C\2[C@@H]1CCO	-5%	2%	x	2.8µM*	x	-1%
Cc1ccccc1CN1CCN(C(=O)c2cccc3ccccc23)CC1	2%	-7%	-7%	10µM*	-1%	2%
OC(c1ccc2ccccc2c1)c1ncc(-c2ccc(C(F)(F)F)cc2)[nH]1 (stereo not given)	-2%	-22%	x	10µM*	x	x
COc1cccc(NC(=O)NCc2ccccc2F)c1	-2%	0%	-28%	-1%	-2%	-1%
Cc1cc(S(=O)(=O)NCc2ccc(N3CCN(C)CC3)cc2)c(C)s1	0%	16%	-16%	2.2µM*	0%	-1%
CN=C1c2cc3cc(OC)ccc3n2CCN1Cc1ccccc1	10%	-15%	-2%	5µM*	0%	-5%
NNC(=O)c1cccc(S(=O)(=O)Nc2cccc(C(F)(F)F)c2)c1	0%	7%	-1%	-6%	-10%	-4%
Brc1ccc(-c2cc3c(N4CCN(c5ccccc5)CC4)nccn3n2)cc1	1%	1%	0%	3%	x	i
CCOC(=O)c1c(-c2ccccc2)oc2ccc(OCC(O)CN(C)C)cc12 (stereo not given)	5%	u	5%	2.8µM*	14%	i
CCOc1ccc(NC(=O)Cn2c(=O)cc(C)c3c(C)nn(-c4cccc(Cl)c4C)c32)cc1	x	6%	-4%	3%	x	i
